Reference: PubChem BioAssay (NCATS)
Records with an inconclusive call do not appear. Active and inactive are the calls of the source. Unless noted, calls come from the whole dose curve; as a rule, active = well fitted curve in the direction sought with a large enough effect; inconclusive = small, poorly fitted or top-dose-only effect, or another doubt; inactive = no such curve, though single readings can be large; an effect the other way counts as inactive or inconclusive.

Columns and labels:
[1] = target: ATPase family AAA domain-containing protein 5 (Homo sapiens) (UniProt Q96QE3); assay: Validation screen for small molecules that inhibit ELG1-dependent DNA repair in human embryonic kidney (HEK293T) cells expressing luciferase-tagged ELG1 (AID 493107);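 note: cells co-treated with the DNA-damaging agent 5-fluorouridine alongside compound; series mostly up to about 46 µM; % is set by controls: 0 for no effect and ±100 for the full control effect; inhibitors lower the ELG1-luciferase luminescence signal; nearly all actives have a fitted effect of over 70% in size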
ATPase family AAA domain-containing protein 5 (Homo sapiens), sequence (Q96QE3 whole entry, looked up, the tested form may be a part): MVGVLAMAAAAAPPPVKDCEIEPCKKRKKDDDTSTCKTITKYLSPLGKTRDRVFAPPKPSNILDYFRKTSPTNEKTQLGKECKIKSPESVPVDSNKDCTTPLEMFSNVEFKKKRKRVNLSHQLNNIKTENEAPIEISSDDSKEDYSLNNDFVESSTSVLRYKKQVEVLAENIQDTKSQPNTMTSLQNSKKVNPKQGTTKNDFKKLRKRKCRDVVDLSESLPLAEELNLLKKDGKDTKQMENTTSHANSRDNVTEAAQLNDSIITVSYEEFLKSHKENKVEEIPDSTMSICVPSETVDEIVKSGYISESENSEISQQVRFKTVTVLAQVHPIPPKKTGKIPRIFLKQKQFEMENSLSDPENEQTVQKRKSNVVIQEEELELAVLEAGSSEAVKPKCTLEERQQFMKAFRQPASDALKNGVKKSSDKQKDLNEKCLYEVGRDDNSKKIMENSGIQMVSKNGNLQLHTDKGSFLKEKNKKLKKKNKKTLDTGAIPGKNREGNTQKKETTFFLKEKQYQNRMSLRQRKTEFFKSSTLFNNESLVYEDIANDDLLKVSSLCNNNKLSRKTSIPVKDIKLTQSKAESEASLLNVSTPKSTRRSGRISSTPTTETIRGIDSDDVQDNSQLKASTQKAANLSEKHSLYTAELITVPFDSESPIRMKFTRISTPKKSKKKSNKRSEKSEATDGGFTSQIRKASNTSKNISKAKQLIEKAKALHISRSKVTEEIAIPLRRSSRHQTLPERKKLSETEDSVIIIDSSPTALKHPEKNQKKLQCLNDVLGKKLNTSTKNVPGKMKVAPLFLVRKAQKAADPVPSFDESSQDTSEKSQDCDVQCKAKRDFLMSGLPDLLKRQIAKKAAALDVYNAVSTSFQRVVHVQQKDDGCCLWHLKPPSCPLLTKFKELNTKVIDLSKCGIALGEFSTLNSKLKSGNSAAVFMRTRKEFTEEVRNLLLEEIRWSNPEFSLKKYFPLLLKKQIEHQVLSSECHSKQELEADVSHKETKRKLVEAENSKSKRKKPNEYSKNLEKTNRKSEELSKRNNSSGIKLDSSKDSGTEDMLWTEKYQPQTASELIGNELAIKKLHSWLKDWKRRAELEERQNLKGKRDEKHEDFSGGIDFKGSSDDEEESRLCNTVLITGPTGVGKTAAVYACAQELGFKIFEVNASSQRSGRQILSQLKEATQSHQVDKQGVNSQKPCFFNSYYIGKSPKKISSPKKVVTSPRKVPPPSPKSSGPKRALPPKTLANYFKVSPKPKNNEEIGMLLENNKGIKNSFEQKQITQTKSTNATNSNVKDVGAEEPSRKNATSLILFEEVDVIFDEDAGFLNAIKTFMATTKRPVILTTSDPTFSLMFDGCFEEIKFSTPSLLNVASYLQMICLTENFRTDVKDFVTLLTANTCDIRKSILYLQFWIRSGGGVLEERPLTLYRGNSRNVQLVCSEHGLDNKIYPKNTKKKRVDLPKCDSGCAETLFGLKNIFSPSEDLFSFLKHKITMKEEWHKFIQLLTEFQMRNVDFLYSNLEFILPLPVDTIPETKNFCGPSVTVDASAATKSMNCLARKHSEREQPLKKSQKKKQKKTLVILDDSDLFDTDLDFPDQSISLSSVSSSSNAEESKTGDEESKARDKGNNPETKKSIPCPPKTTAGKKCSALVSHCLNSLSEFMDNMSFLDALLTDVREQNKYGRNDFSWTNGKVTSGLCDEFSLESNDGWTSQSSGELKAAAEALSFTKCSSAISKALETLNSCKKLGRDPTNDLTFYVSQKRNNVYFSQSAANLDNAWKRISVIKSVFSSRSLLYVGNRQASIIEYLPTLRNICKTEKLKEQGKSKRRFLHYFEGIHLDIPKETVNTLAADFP
Procedure, shortened: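 Compounds reducing 5-fluorouridine-driven ELG1-luciferase signal in HEK293T cells were scored; exposure lasted 16 hr at 37 °C with luminescence detected via ONE-Glo.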

[2] = Nrf2 qHTS screen for inhibitors: Validation (AID 493153; active = well fitted inhibition curve with a large enough effect in the main read-out, with a control signal flat, not every such curve was filed as active); conditions: Potency: luciferase luminescence; viability change: measured here: cytotoxicity max response
Procedure, shortened: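 In this counterscreened reporter format, each well gives two signals: CellTiter-Fluor fluorescence for cytotoxicity and ARE-luciferase luminescence for Nrf2 function. A549 ARE_Fluc cells in 5% FBS OPTI-MEM were exposed to compound titrations for 18-24 h.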

[3] = qHTS for Inhibitors of Cell Surface uPA Generation: Validation Assay (AID 493164);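 note: RAW 264.7 macrophage cells exposed to compound for 18 h; 0% is about no effect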
Procedure, shortened: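 Compounds are titrated over seven points (2.45 nM–38.3 uM final) onto pre-plated RAW 264.7 cells and incubated for 18 h. Retained intracellular ATP, measured with ATP-Lite, indicates blocked lethal factor entry.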

[4] = target: Peptidyl-prolyl cis-trans isomerase NIMA-interacting 1 (Homo sapiens) (UniProt Q13526); assay: qHTS Validation Assay to Find Inhibitors of Pin1 (AID 504536; active = well fitted inhibition curve with a large enough effect in the polarisation, with a control signal flat, not every such curve was filed as active; the % refers to the polarisation;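 note: 0% = full Pin1 enzyme wells and -100% = no-enzyme wells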)
Peptidyl-prolyl cis-trans isomerase NIMA-interacting 1 (Homo sapiens), sequence (Q13526 whole entry, looked up): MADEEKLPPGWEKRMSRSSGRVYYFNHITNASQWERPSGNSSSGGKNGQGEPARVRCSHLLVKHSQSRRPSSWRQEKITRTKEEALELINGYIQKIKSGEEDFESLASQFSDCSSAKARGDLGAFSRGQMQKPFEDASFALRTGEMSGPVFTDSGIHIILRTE
Procedure, shortened: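 Fluorescence polarization competition: compounds (titration) displace HiFluor-488-labeled Pin1-1b peptide from Pin1 (0.3 uM final) in pH 7.5 HEPES buffer with DTT, 10 min at room temperature; %Activity normalized to no-enzyme wells, curves fitted.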

[5] = target: Phosphoglycerate kinase, glycosomal (Trypanosoma brucei brucei) (UniProt P07378); assay: qHTS Validation Assay to Find Inhibitors of Phosphoglycerate Kinase (AID 504547);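 note: control wells lack PGK and mark full inhibition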
Phosphoglycerate kinase, glycosomal (Trypanosoma brucei brucei), sequence (P07378 whole entry, looked up): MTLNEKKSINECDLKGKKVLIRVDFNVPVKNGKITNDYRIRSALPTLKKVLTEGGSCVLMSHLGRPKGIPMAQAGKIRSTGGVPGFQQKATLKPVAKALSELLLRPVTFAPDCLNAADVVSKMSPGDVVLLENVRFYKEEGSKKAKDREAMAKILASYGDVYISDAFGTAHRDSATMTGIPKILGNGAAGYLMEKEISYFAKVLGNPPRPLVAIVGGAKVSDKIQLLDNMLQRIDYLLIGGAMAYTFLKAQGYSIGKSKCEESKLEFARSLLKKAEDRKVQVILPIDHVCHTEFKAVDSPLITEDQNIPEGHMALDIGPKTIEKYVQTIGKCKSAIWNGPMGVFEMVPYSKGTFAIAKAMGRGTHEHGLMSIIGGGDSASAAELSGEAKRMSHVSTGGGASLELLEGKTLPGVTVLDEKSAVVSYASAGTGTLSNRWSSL
Procedure, shortened: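 Luminescence end-point (Kinase-Glo Plus, 10 min) after a 60 min room-temperature coupled reaction. GAPDH at 100nM final supplies 1,3-BPG to PGK. Buffer: 100mM TEA pH 7.6, 5mM MgCl2, 0.01% Tween-20. Wells lacking PGK served as controls.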

[6] = target: phosphoglycerate mutase (Leishmania major) (UniProt Q4Q090); assay: qHTS Validation Assay to Find Inhibitors of Phosphoglycerate Mutase (AID 504548); note: series mostly up to about 58 µM; % is set by controls: 0 for no effect and ±100 for the full control effect
phosphoglycerate mutase (Leishmania major), sequence (Q4Q090 1-553): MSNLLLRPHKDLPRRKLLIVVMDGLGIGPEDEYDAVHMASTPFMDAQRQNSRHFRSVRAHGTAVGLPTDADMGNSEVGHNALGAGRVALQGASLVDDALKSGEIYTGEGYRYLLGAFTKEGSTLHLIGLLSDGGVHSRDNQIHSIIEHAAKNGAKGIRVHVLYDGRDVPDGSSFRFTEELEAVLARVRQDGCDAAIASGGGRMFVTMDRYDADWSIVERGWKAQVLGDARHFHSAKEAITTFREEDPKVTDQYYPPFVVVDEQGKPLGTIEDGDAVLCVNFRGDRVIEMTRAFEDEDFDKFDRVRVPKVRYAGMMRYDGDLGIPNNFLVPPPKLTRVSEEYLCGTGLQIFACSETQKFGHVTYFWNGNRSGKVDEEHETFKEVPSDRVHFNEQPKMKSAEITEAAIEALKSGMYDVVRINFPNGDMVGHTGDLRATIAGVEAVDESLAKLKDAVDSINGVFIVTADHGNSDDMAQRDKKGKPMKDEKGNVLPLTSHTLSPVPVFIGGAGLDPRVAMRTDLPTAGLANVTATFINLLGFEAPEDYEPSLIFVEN
Procedure, shortened: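 Lm PGAM at 1.25 nM final with substrate in 100 mM TEA pH 7.6, 5 mM MgCl2, 0.01% Tween-20; 45 min at room temperature. Kinase-GloPlus added, 10 min, end-point luminescence read.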

[7] = target: Ubiquitin carboxyl-terminal hydrolase 1 (Homo sapiens) (UniProt O94782); assay: Inhibitors of USP1/UAF1: Pilot qHTS (AID 504865); note: nearly all actives have a fitted effect of over 35% in size; note: potency is the fitted concentration of half-maximal effect
Ubiquitin carboxyl-terminal hydrolase 1 (Homo sapiens), sequence (O94782 whole entry, looked up): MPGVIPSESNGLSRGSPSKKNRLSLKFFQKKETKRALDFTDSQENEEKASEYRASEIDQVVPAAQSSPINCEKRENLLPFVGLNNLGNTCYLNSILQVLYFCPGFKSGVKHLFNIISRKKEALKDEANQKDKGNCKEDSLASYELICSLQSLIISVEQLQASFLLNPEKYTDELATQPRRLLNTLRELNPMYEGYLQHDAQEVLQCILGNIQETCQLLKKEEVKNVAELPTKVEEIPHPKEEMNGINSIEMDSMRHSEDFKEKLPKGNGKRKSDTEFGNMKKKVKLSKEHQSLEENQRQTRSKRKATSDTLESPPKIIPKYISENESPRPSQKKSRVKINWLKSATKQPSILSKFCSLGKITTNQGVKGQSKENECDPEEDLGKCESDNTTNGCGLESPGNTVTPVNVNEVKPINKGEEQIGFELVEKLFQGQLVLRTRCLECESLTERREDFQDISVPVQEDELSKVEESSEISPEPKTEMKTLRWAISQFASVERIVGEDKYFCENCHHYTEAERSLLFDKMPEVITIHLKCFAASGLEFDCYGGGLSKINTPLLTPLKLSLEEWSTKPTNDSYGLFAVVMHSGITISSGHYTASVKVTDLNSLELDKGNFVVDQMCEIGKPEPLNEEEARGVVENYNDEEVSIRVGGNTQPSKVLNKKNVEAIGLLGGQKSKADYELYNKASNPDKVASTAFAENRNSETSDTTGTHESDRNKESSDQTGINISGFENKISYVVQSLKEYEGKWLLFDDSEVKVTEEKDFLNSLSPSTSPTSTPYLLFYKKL
Procedure, shortened: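 Enzyme-free wells gave the negative control, while test wells held 1nM USP1/UAF1 preincubated with compound for 15 min at room temperature. Ub-Rho at 150nM final started the reaction, and fluorescence at 480/540 nm was recorded kinetically.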

[8] = target: Thyrotropin-releasing hormone receptor (Homo sapiens) (UniProt P34981); assay: qHTS for Small Molecule Agonists and Allosteric Enhancers of Human TRH Receptor: Validation Screen for Agonists (AID 493127;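 active = calcium activation more than 3 SD above the typical response in the agonist read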;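 note: intracellular calcium rise by fluo-8 fluorescence before TRH EC20 addition; 0% is about no effect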); conditions: TRH receptor agonist cell assay; at 2 µM; stronger effect = higher value
Procedure, shortened: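 Kinetic fluorescence assay of agonist-induced calcium release: overnight-plated TRHR cells, room-temperature fluo-8 loading, baseline then compound addition with per-second reads.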

[9] = target: Galactokinase (Homo sapiens) (UniProt P51570); assay: qHTS Validation Assay for Inhibitors of Human Galactokinase (GALK) (AID 493189); note: 0% is about no effect
Galactokinase (Homo sapiens), sequence (P51570 whole entry, looked up): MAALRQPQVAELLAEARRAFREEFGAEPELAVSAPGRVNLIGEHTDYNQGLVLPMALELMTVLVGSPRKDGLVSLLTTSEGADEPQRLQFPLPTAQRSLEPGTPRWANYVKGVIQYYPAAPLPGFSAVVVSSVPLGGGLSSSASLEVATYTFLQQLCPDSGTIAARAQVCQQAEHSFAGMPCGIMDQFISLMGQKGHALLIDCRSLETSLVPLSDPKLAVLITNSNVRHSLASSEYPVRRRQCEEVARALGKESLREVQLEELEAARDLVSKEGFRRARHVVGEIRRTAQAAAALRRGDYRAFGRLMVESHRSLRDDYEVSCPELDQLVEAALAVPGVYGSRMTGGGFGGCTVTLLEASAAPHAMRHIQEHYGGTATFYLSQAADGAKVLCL
Procedure, shortened: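 Enzyme activity is inferred from ATP consumption: human GALK phosphorylates galactose (100 uM) using 35 uM ATP for 1 h at room temperature, and luciferase-based Kinase-Glo Plus reports unconsumed ATP.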

[10] = Validation screen for small molecules that induce DNA re-replication in SW480 colon adenocarcinoma cells (AID 504364); note: 0% is about no effect
Procedure, shortened: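 Hoechst-stained SW480 nuclei, imaged at 405 nm excitation after 48 hr compound exposure, were counted for elevated DNA content as the re-replication signal.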

[11] = qHTS for Inhibitors of ATXN expression: Validation of Cytotoxic Assay (AID 588349); note: potency is the fitted concentration of half-maximal effect
Procedure, shortened: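 Toxicity of test compounds toward HEK293 cells is scored from cellular ATP content measured by CellTiter Glo. Cells receive titrated doses and incubate 72 hr at 37 degrees C beforehand.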

[12] = qHTS for Inhibitors of ATXN expression: Validation (AID 588378); note: nearly all actives have a fitted effect of over 75% in size; note: potency is the fitted concentration of half-maximal effect
Procedure, shortened: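 After a 2 h attachment and 24 h compound incubation, HEK293-ATXN2-FFLuc wells are read for fluorescence at 405 nm excitation/525 nm emission as a viability measure, then for Bright-Glo luminescence reflecting ATXN2 expression.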

[13] = target: DNA dC->dU-editing enzyme APOBEC-3G (Homo sapiens) (UniProt Q9HC16); assay: qHTS for inhibitors of Vif-A3G interactions: Validation (AID 588379); note: 0% is about no effect
Procedure, shortened: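 Yellow fluorescence (Ex 488, Em 500-530) of Vif-coexpressing HeLa A3G-eYFP cells, scanned by Acumen cytometer, reports blocked A3G degradation. Cells plated at 700/well overnight at 37 deg C before compound addition, then a further overnight compound incubation at 37 deg C.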

[14] = target: Estrogen receptor (Homo sapiens) (UniProt P03372); assay: qHTS assay for small molecule antagonists of estrogen receptor alpha signaling (AID 588513; active = well fitted curve in the direction sought with a large enough effect in the signal ratio, with a control signal flat, not every such curve was filed as active; the % refers to the signal ratio; note: % is set by controls: 0 for no effect and ±100 for the full control effect)
Estrogen receptor (Homo sapiens), sequence (P03372 whole entry, looked up): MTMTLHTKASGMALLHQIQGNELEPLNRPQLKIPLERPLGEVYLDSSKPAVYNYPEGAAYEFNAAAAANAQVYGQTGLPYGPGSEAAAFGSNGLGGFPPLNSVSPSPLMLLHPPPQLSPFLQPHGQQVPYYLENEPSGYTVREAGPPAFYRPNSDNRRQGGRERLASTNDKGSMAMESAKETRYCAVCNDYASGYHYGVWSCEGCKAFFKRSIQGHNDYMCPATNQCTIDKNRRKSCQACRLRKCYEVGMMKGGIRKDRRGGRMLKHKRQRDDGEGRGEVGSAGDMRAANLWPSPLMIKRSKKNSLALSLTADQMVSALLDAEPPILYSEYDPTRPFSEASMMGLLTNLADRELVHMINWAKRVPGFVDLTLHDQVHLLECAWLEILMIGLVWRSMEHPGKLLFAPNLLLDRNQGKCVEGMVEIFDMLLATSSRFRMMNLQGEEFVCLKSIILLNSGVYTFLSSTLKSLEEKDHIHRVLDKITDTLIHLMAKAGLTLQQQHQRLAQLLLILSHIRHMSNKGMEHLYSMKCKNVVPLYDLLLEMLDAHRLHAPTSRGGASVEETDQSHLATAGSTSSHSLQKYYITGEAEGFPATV
Procedure, shortened: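 Antagonist-mode qHTS in ER-alpha-UAS-bla HEK 293 cells: compound titration, 0.5nM estradiol for 18 h, CCF4 fluorescence, Hill-derived IC50.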

[15] = target: Estrogen receptor (Homo sapiens) (UniProt P03372); assay: qHTS assay for small molecule agonists of estrogen receptor alpha signaling (AID 588514; calls by dose curve;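 note: 0% = vehicle only and 100% = reference agonist; nearly all actives have a fitted effect of over 70% in size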)
Procedure, shortened: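 Fluorescence from CCF4 cleavage reports ER-alpha-driven beta-lactamase expression in HEK 293 cells treated 18 hrs at 37 C. Data normalized to 17-beta-estradiol (20 nM) and DMSO, fitted to Hill equation.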

[16] = target: Bile acid receptor (Homo sapiens) (UniProt Q96RI1); assay: qHTS assay for small molecule antagonists of farnesoid X receptor signaling (AID 588526; calls by dose curve; note: % is set by controls: 0 for no effect and ±100 for the full control effect)
Procedure, shortened: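 Beta-lactamase reporter antagonist mode: HEK293T FXR-UAS-bla cells, titrated compound, CDCA stimulation, 16 h 37 C, CCF4 dye 2 h RT. Data normalized to CDCA 50 uM and DMSO; Hill-fit IC50.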

[17] = target: Glucocorticoid receptor (Homo sapiens) (UniProt P04150); assay: qHTS assay for small molecule agonists of glucocorticoid receptor signaling (AID 588532; active = well fitted curve in the direction sought with a large enough effect in the signal ratio, with a control signal flat; the % refers to the signal ratio;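 note: 100% = dexamethasone at 0.1 µM and 0% = DMSO only wells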); conditions: HeLa MMTV-bla, beta-lactamase ratio, agonist, 18 h; activation: stronger effect = higher value, percent of dexamethasone control, DMSO zero
Procedure, shortened: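 Agonist-mode qHTS: GRE-driven beta-lactamase in HeLa cells exposed 18 h to titrated compounds (up to 92 uM), then CCF4 ratio read after 2 h at RT; Hill-fitted EC50, efficacy relative to 0.1 uM dexamethasone.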

[18] = target: Glucocorticoid receptor (Homo sapiens) (UniProt P04150); assay: qHTS assay for small molecule antagonists of glucocorticoid receptor signaling (AID 588533; active = well fitted inhibition curve with a large enough effect in the signal ratio, with a control signal flat, not every such curve was filed as active; the % refers to the signal ratio;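 note: cells stimulated with 2 nM dexamethasone as agonist; % is set by controls: 0 for no effect and ±100 for the full control effect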)
Procedure, shortened: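 Antagonist-mode qHTS: compound titrations added to GRE-bla HeLa cells, then dexamethasone 2 nM final; 18 h, 37 C. CCF4 FRET fluorescence normalized to dexamethasone and DMSO; IC50 from Hill fit.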

CCN(CC)CCCN(c1ccccc1)C1Cc2ccccc2C1
inactive: Potency [1] | Potency [2] | outcome [3] | outcome [4] | outcome [5] | outcome [6] | Potency [7]
-6.42%: viability change [2]

NC(N)=N/N=C/c1c(Cl)cccc1Cl
inactive: activation [8] -6.19% | Potency [2] | outcome [3] | outcome [9] | outcome [10] | outcome [4] | outcome [5] | outcome [6] | Potency [7]
6.68%: viability change [2]

COCCCC/C(=N\OCCN)c1ccc(C(F)(F)F)cc1
inactive: Potency [1] | Potency [2] | outcome [3] | outcome [9] | outcome [10] | outcome [4] | outcome [5] | Potency [7] | Potency [11]
9.56%: viability change [2]

COCCc1ccc(OCC(O)CNC(C)C)cc1 (stereo not given)
-2.79%: viability change [2]
inactive: Potency [1] | Potency [2] | outcome [3] | outcome [9] | outcome [10] | outcome [4] | outcome [5] | outcome [6] | Potency [7] | Potency [11] | Potency [12]

CC1=NS(=O)(=O)c2cc(Cl)ccc2N1
inactive: Potency [1] | Potency [2] | outcome [3] | outcome [9] | outcome [10] | outcome [4] | outcome [5] | Potency [7] | Potency [11] | Potency [12] | outcome [13]
3.36%: viability change [2]

O=C1CC2(CCCC2)CC(=O)N1CCCCN1CCN(c2ncccn2)CC1
inactive: Potency [1] | activation [8] 0.688% | outcome [3] | outcome [9] | outcome [10] | outcome [4] | outcome [5] | outcome [6] | Potency [7] | Potency [11] | Potency [12] | outcome [13]

CC(C)(Oc1ccc(CCNC(=O)c2ccc(Cl)cc2)cc1)C(=O)O
inactive: Potency [1] | Potency [2] | outcome [3] | outcome [4] | outcome [5] | outcome [6] | Potency [7] | Potency [11] | Potency [12] | outcome [14] | Potency [15] | outcome [16] | activation [17] -5.13% | Potency [18]
5.14%: viability change [2]

CCn1ccnc1CC1COc2ccccc2O1 (stereo not given)
inactive: activation [8] 1.56% | Potency [2] | outcome [3] | outcome [9] | outcome [10] | outcome [4] | outcome [5] | outcome [6] | Potency [7] | Potency [11] | Potency [12]
-1.46%: viability change [2]

NC(N)=NC(=O)Cc1c(Cl)cccc1Cl
inactive: Potency [1] | activation [8] 1.44% | outcome [3] | outcome [9] | outcome [10] | outcome [4] | outcome [5] | outcome [6] | Potency [7] | Potency [11] | Potency [12] | outcome [13]

CCOC(=O)C1=C(C)NC(C)=C(C(=O)OC)C1c1cccc(Cl)c1Cl (stereo not given)
-3.98%: viability change [2]
inactive: activation [8] 1.12% | Potency [2] | outcome [3] | outcome [9] | outcome [10] | outcome [4] | outcome [5] | outcome [6]

CCN(CC)CCOCCOC(=O)C1(c2ccccc2)CCCC1
0.933%: viability change [2]
inactive: Potency [1] | Potency [2] | outcome [3] | outcome [9] | outcome [10] | outcome [4] | outcome [5] | Potency [7] | outcome [13]

OC(CCN1CCCCC1)(c1ccccc1)C1CCCCC1 (stereo not given)
-0.392%: viability change [2]
inactive: Potency [1] | Potency [2] | outcome [3] | outcome [9] | outcome [10] | outcome [4] | outcome [5] | outcome [6] | Potency [7]

OCCN1CCN(CC/C=C2/c3ccccc3Sc3ccc(C(F)(F)F)cc32)CC1
active: Potency [7] 56.2 µM | Potency [11] 28.2 µM | Potency [12] 17.8 µM
-4.74%: viability change [2]
inactive: activation [8] 1.19% | Potency [2] | outcome [3] | outcome [9] | outcome [10] | outcome [4] | outcome [5] | outcome [6]

CCN(CC)CCNC(=O)c1cc(S(C)(=O)=O)ccc1OC
10.1%: viability change [2]
inactive: activation [8] 0.0625% | Potency [2] | outcome [3] | outcome [9] | outcome [10] | outcome [4] | outcome [5] | outcome [6] | Potency [7] | Potency [11] | Potency [12]

O=C(CCNNC(=O)c1ccncc1)NCc1ccccc1
inactive: activation [8] 0.188% | Potency [2] | outcome [3] | outcome [9] | outcome [10] | outcome [4] | outcome [5] | outcome [6] | Potency [7] | Potency [11] | Potency [12]
-3.76%: viability change [2]

CC(C)[N+](C)(CCOC(=O)C1c2ccccc2Oc2ccccc21)C(C)C
-4.32%: viability change [2]
inactive: activation [8] 0.875% | Potency [2] | outcome [3] | outcome [9] | outcome [10] | outcome [4] | outcome [5] | Potency [7] | Potency [11] | Potency [12]

CCN(CC)CCNC(=O)c1ccc(NC(C)=O)cc1
inactive: activation [8] 0.312% | Potency [2] | outcome [3] | outcome [9] | outcome [10] | outcome [4] | outcome [5] | outcome [6] | Potency [7] | Potency [11] | Potency [12]
16.6%: viability change [2]

CC(C)COCC(CN(Cc1ccccc1)c1ccccc1)N1CCCC1 (stereo not given)
2.97%: viability change [2]
inactive: activation [8] 0.812% | Potency [2] | outcome [3] | outcome [9] | outcome [10] | outcome [4] | outcome [5] | outcome [6] | Potency [7] | Potency [11] | Potency [12]

NC(=O)N1c2ccccc2C=Cc2ccccc21
-0.0645%: viability change [2]
inactive: activation [8] 0.625% | Potency [2] | outcome [3] | outcome [9] | outcome [10] | outcome [4] | outcome [5] | Potency [7] | Potency [11] | Potency [12] | outcome [14] | Potency [15]

CCn1cc(C(=O)O)c(=O)c2cc3c(cc21)OCO3
-3.79%: viability change [2]
inactive: activation [8] -0.375% | Potency [2] | outcome [3] | outcome [9] | outcome [10] | outcome [4] | outcome [5] | outcome [6] | Potency [7] | Potency [11] | Potency [12]

CN(C)CC/C=C1\c2ccccc2COc2ccccc21
10.6%: viability change [2]
inactive: activation [8] 2.94% | Potency [2] | outcome [3] | outcome [9] | outcome [10] | outcome [4] | outcome [5] | outcome [6] | Potency [7] | Potency [11] | outcome [13]
